From PubChem
An excerpt weighted towards active compounds, which were near 19% of everything screened.
TDP1 cell noCPT = qHTS for Inhibitors of human tyrosyl-DNA phosphodiesterase 1 (TDP1): qHTS in cells in absence of CPT; DT40 Tdp1-/- hTDP1 cells, no CPT, ATP luminescence, 48 h; Potency, µM (titrated, usually from 46.2 µM), for inactives: at the highest dose activity change, negative = growth inhibition, most hits filed as inhibitors; 420,000 compounds, 15% hits; also: potency is read from the fitted curve at half-maximal effect; % is scaled to controls: 0 for no effect and ±100 for the full control effect; nearly all actives have a fitted effect of over 55% in size
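Luminescent ATP content (CellTiter-Glo) served as the growth readout. Knockout chicken DT40 cells expressing human TDP1 were exposed to compounds without camptothecin for a minimum 48 hr at 37 °C.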
DT40 TDP1 CPT = DT40-hTDP1 cell growth loss with CPT | Potency, µM (top dose mostly 46.2 µM), for inactives: top-dose activity change, negative = growth inhibition, hits mostly inhibitors | AID 686979 | chicken DT40 Tdp1-/-;hTDP1 cells + 20 nM CPT, ATP luminescence, 48 h | 420,000 compounds, 12% hits; also: potency is read from the fitted curve at half-maximal effect; % is scaled to controls: 0 for no effect and ±100 for the full control effect; nearly all actives have a fitted effect of over 55% in size
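Chicken DT40 Tdp1-/- cells stably complemented with human TDP1 were seeded at 400 cells/well in medium containing 20 nM camptothecin, exposed to pin-transferred compounds, and grown at 37 °C for at least 48 hr. Viability was read as ATP luminescence.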
SW480 rerep = DNA re-replication induction in SW480 cells | SW480 DNA re-replication, Hoechst DNA content imaging, 48 h | Potency, µM (series often up to 46.1 µM), inactives show top-dose re-replication activation, actives largely listed as activators | 340,000 compounds, 1.8% hits | AID 624297; also: potency is read from the fitted curve at half-maximal effect; % of control where 0% means no effect; nearly all actives have a fitted effect of over 55% in size
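Treated cells incubate 48 hr (37 C, 5% CO2), are stained 40 min with Hoechst, and nuclear fluorescence is enumerated; a rise in nuclei with high DNA signal marks re-replication.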
Chronic BCR inh = chronic active BCR signaling inhibition | ABC-DLBCL IkBa-CBG/CBR reporter, luminescence ratio, 4 h | Potency, µM (highest dose often 46.1 µM), without a hit: at the highest dose activity change, negative = inhibition, most hits filed as inhibitors | 340,000 compounds, 0.05% hits | AID 493014; active = well fitted inhibition curve with a large enough effect in the signal ratio, with a control signal flat, not every such curve was filed as active; inconclusive = small, poorly fitted or top-dose-only effect, or effect the other way, or a change in a side signal; the % refers to the signal ratio;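 also: potency is read from the fitted curve at half-maximal effect; plate controls were basal doxycycline-induced cells for no effect and cells given 10 µM MG132 for full effect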
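Cell line TMD8 (human ABC DLBCL), stably expressing tet-inducible CBG68-IkBa fusion and CBR; IMDM/0.5% FBS; cpd up to 46 uM; dox induction, 4 h, 37C/5% CO2; dual luminescence; green/red ratio; MG132 control.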
MCF10A rereplic = induces DNA re-replication in MCF 10a normal breast cells; MCF 10A DNA re-replication, Hoechst nuclear intensity, 48 h; Potency, µM (series often up to 46.1 µM), inactives show at the highest dose activity, positive = re-replication, usual class: activators; 350,000 compounds, 2.9% hits; AID 624296; also: potency is read from the fitted curve at half-maximal effect; % of control where 0% means no effect; nearly all actives have a fitted effect of over 50% in size
IL1B secr inh = inflammasome signaling inhibition, IL-1 beta readout. THP-1 LPS/ATP IL-1B secretion, AlphaLISA, 16 h; active compounds read low. activity change, % at 57.5 µM. 360,000 compounds, 4.7% hits. AID 743279; in the data active = activity change below about -50%; inconclusive = mostly about -30% to -49%; also: % is scaled to controls: 0 for no effect and ±100 for the full control effect
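THP-1 cells pretreated 1 hr with compounds (up to 57.5 uM final), then stimulated with LPS (250 ng/mL final) plus ATP (1.25 mM final); secreted IL-1B measured by AlphaLISA after 16 hr, decreased signal indicating inhibition.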
Numbers without * were called inactive; i = inactive; u = inconclusive; x = no result given; [ ] = remark or other dose. Unless noted, calls follow the shape of the dose curve; as a rule, active = well fitted curve in the direction sought with a large enough effect; inconclusive = small, poorly fitted or top-dose-only effect, or another doubt; inactive = no such curve, though single readings can be large; an effect the other way counts as inactive or inconclusive.

SMILES	TDP1 cell noCPT	DT40 TDP1 CPT	SW480 rerep	Chronic BCR inh	MCF10A rereplic	IL1B secr inh
CCN1C[C@@H]2[C@@H]3C(=O)N(C)C(=O)[C@@H]3[C@](C)(C1=O)N2C(=O)c1ccc(F)cc1	-8%	-18%	-12%	x	7%	9
CCOC(=O)C(CC)Sc1ncnc2c1c(-c1ccccc1)cn2-c1ccc(OC)cc1 (centres undefined)	21µM*	u	x	x	x	x
Cc1ccc(NS(=O)(=O)c2ccc3c(c2)NC(=O)CO3)cc1C	u	u	-4%	1%	1%	17
CCOC(=O)[C@]12CCC=C1N(Cc1ccc3c(c1)OCO3)C(=O)[C@H](CC(=O)NCc1ccc(C)o1)C2	23µM*	u	x	x	x	0
COc1ccc(-c2c(C)c3ccc(O)c(CN4CCCCC4)c3oc2=O)cc1OC	-18%	-5%	x	x	x	x
CC1CCN(C(=O)Cn2nnc(-c3ccc(N)cc3)n2)CC1	-11%	-3%	-93%	0%	10%	-15
CC(C(=O)Nc1nc(-c2ccc(F)cc2)cs1)N1C(=O)C2CC=CCC2C1=O (centres undefined)	-18%	u	1%	3%	-2%	-81*
FC(F)Sc1ccc(-n2cc(-c3ccc(Cl)cc3)[n+]3c2CCC3)cc1	8.2µM*	9.2µM*	1%	-1%	3%	-19
O=C(C1CCN(c2nnc(-n3cccc3)s2)CC1)N1CCOCC1	-8%	-8%	-3%	5%	7%	-20
CCN(CC)CC(O)CCCCCCCCC(=O)OC (centres undefined)	-8%	1%	-1%	0%	2%	-2
Cc1cc2nc(C)n(CCCNC(=O)Nc3cccc4ccccc34)c2cc1C	15µM*	23µM*	5%	u	u	u
COc1ccc(N2CCOCC2)c(NC(=O)c2ccc3c(c2)OCO3)c1	21µM*	u	-3%	-14%	2%	-9
c1csc(-c2csc3ncnc(NCCCN4CCOCC4)c23)c1	13µM*	16µM*	-1%	u	0%	-6
O=C1N[C@@H](Cc2ccccc2)C(=O)N2CCCC12 (some centres undefined)	-11%	-10%	-5%	1%	6%	15
Cc1nc2ccc(C(=O)NCCc3c[nH]c4ccccc34)cn2c1N(C)C(=O)CCc1ccccc1	23µM*	23µM*	x	x	x	-5
CC(=O)N(C[C@@H](C)C(=O)O)c1c(I)cc(I)c(N)c1I	x	x	-5%[20.6 µM]	x	9%[20.6 µM]	x
COc1ccc(C(C)=O)cc1CSc1nc2ccccc2c(=O)n1-c1cccc(C)c1	18µM*	18µM*	u	u	u	-6
CCCN(CC(=O)Nc1ccccc1C)C(=O)c1ccc(S(=O)(=O)N2CCCCCC2)cc1	0%	6%	-1%	-1%	9%	-3
CC(C)CCNC(=O)[C@H](Cc1ccccc1)N1Cc2ccccc2C1=O	-11%	u	-4%	-6%	20%	-14
O=[N+]([O-])c1cc(S(=O)(=O)Nc2ccccc2)ccc1N1CCN(c2ccccc2)CC1	u	u	u	9%	u	-64*
COc1ccc(NC(=O)CN(Cc2ccccc2)S(=O)(=O)c2ccc(C)cc2)cc1Cl	u	18µM*	x	x	x	x
CC(C)(C)NC(=O)COc1ccc(CNCc2ccccn2)cc1	-21%	21%	-2%	1%	16µM*	-9
Cc1ccc(S(=O)(=O)N(C)C[C@H]2OCc3cn(nn3)CCCC(=O)N([C@H](C)CO)C[C@@H]2C)cc1	-3%	3%	x	x	x	15
Cc1ccsc1C(C(=O)NC(C)(C)C)N(C(=O)c1csnn1)c1ccccc1 (centres undefined)	-29%	-4%	0%	-12%	-4%	8
Cc1nn(Cc2ccccc2)c2c1C(c1cccnc1)C(C#N)=C(N)O2 (centres undefined)	u	u	-2%[9.22 µM]	u	u	4
SMILES	TDP1 cell noCPT	DT40 TDP1 CPT	SW480 rerep	Chronic BCR inh	MCF10A rereplic	IL1B secr inh
CC1(C)Oc2cc3oc(-c4cc(O)cc(O)c4)cc3cc2CC1O (centres undefined)	u	21µM*	-16%	x	-43%	8
COC(=O)c1ccc(NC(=O)COc2ccc(S(=O)(=O)NC(C)(C)C)cc2)cc1	-3%	16%	10%	8%	-2%	-2
CCn1nc(C)cc1C(=O)NC1CCCc2c1cnn2-c1cc(F)cc(F)c1 (centres undefined)	18µM*	u	27%	0%	0%	7
CC(C)N1CCCC(C)(C(=O)Nc2nccc3ccccc23)C1 (centres undefined)	9%	4%	x	x	x	24
CC1CC(C)CN(S(=O)(=O)c2ccc(C(=O)NCCCn3ccnc3)cc2)C1 (centres undefined)	u	29µM*	u	-4%	u	11
CCc1cc(CNC(=O)C2CCC(=O)N(Cc3ccccc3F)C2)on1 (centres undefined)	6%	-12%	x	x	x	12
N=c1n(Cc2ccccc2)c2ccccc2n1CC(O)COc1ccc(Cl)cc1Cl (centres undefined)	7.3µM*	21µM*	u	u	u	-103*
COc1ccccc1CNC(=O)Cn1c(=O)ccc2cc(S(=O)(=O)N3CCC(C)CC3)ccc21	u	23µM*	x	x	x	x
CCN1C[C@@H]2[C@@H]3C(=O)N(C)C(=O)[C@@H]3[C@](Cc3ccccc3)(C1=O)N2C(=O)c1ccc(Br)cc1	2%	-10%	2%	x	-25%	12
COc1ccc(C2=NOC(C(=O)N3CCN(c4ccccc4OC)CC3)C2)cc1 (centres undefined)	23µM*	16µM*	-2%	u	16%	20
N#Cc1ccc(NC(=S)NC(=O)C2CCCCC2)cc1	u	u	-7%	u	14%	-6
CC1CCN(S(=O)(=O)N2CCC(C(=O)NC(C)c3ccccc3)CC2)CC1 (centres undefined)	u	10µM*	x	x	x	12
Cc1occc1C(=O)N1CCCC(N2CCN(c3cccc(C(F)(F)F)c3)CC2)C1 (centres undefined)	13µM*	21µM*	-38%	-6%	u	-7
COc1ccc(/C=C/C(=O)OCC(=O)NC2CCS(=O)(=O)C2)cc1 (centres undefined)	-21%	0%	0%	3%	-1%	-6
COC(=O)C1=C(c2ccccc2)c2ccccc2S(=O)(=O)N1CC(=O)Nc1cccc(C(C)=O)c1	u	-19%	x	x	x	x
COc1cccc(NC(=O)N(C)C[C@H]2Oc3cc(Br)ccc3S(=O)(=O)N([C@H](C)CO)C[C@H]2C)c1	u	u	x	x	x	-27
CC(=O)c1ccc(OCC(=O)Nc2nnc(C3CC3)s2)cc1	-21%	-30%	x	x	x	-8
